# Shown are actives, neighbours in structure and some others; about 7.8% of the full set was active somewhere.
# Vaccinia mCherry: vaccinia inhibition (mCherry reporter). Vaccinia virus mCherry reporter infection, fluorescence. Potency, µM (doses to about 36.5 µM), without a hit: top-dose activity change, negative = inhibition, most hits filed as inhibitors. hit rate 0.63% among 310,000; calls by dose curve; tested in A549 cells; note: potency is the fitted concentration of half-maximal effect; nearly all actives have a fitted effect of over 35% in size
# Lassa entry inh: inhibitors of Lassa virus binding or cell entry. Lassa virus pseudotype entry inhibition, cell reporter. Potency, µM (top dose mostly 37.9 µM), for inactives: at the top dose activity change, negative = inhibition, hits mostly inhibitors. hit rate 1.2% among 300,000. AID 540256; calls by dose curve; tested in HEK293 cells; note: potency is the fitted concentration of half-maximal effect; nearly all actives have a fitted effect of over 50% in size
# HCMV antiviral: blocks human cytomegalovirus replication; AID 1259415; hit rate 4.5% among 410,000; activity change, negative = inhibition, % at 57.5 µM; HFF cells, HCMV-luciferase reporter, 72 h; hits give low values; in the data active = activity change below about -60%; inconclusive = no clear call, values can overlap the other calls; inactive = above about -39%
#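 Steps: HFFs plated, 16 h 37C; compounds added; HCMV-luciferase added to MOI 1 PFU/cell; 72 h 37C; OneGlo reagent, 5 min room temperature; luminescence read, normalized to controls.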
# Vaccinia Venus: inhibitors of vaccinia virus (Venus reporter); Vaccinia virus Venus reporter expression, fluorescence; Potency, µM (highest dose often 36.5 µM), for inactives: top-dose activity change, negative = inhibition, actives largely listed as inhibitors; hit rate 0.46% among 330,000; calls by dose curve; tested in A549 cells; note: potency is the fitted concentration of half-maximal effect; nearly all actives have a fitted effect of over 30% in size
# HCV inhibitor: inhibitors of hepatitis C virus infection; Huh7.5.1 HCVcc-Cre infection, luciferase reporter, 44 h; hit rate 3.4% among 340,000; Potency, µM (doses to about 41.8 µM), inactives show top-dose activity change, negative = inhibition, hits mostly inhibitors; AID 651820; active = well fitted inhibition curve with a large enough effect; inconclusive = small, poorly fitted or top-dose-only effect, or another doubt; inactive = no such curve, though single readings can be large or run the other way; note: potency is the fitted concentration of half-maximal effect
#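 Seed cells (1,000/well) for 4 h; treat with compound and infect with HCVcc-Cre, moi about 0.5. Incubate 44 h, then detect luciferase activity.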
# Marburg entry inh: Marburg virus entry inhibition | Marburg virus pseudotyped entry inhibition, cell reporter | Potency, µM (doses to about 37.8 µM), inactives show top-dose activity change, negative = inhibition, hits mostly inhibitors | hit rate 1.8% among 300,000 | AID 540276; calls by dose curve; tested in HEK293 cells; note: potency is the fitted concentration of half-maximal effect
# An asterisk follows results filed as active; i = inactive; ? = inconclusive; . = not tested or not shown; [ ] = remark or other dose. % is set by controls: 0 for no effect and ±100 for the full control effect.
SMILES,Vaccinia mCherry,Lassa entry inh,HCMV antiviral,Vaccinia Venus,HCV inhibitor,Marburg entry inh
O=C(Cc1ccccc1[N+](=O)[O-])c1ccccc1[N+](=O)[O-],.,.,-14,.,.,.
Oc1c(N=NC(=S)Nc2ccccc2F)c2ccccc2n1Cc1ccccc1F,.,.,-26,.,13µM*,.
Cc1ccc([C@H]2C[C@]34CN(Cc5ccccc5)S(=O)(=O)[C@H]3C[C@H]2O4)cc1,.,.,-88*,.,.,.
CCS(=O)(=O)N1CC(=O)N(c2cc(C)cc(C)c2)C(C)(C(=O)NC2CCCCC2)C1 (stereo not drawn),-12%,0%[46.1 µM],0,-10%,.,.
CCCOc1ccc(C(=O)Nc2ccc(S(=O)(=O)N3C[C@@H]4C[C@@H](C3)c3cccc(=O)n3C4)cc2)cc1,?,.,-14,?,3.2µM*,3%
CCOC(=O)c1cnc(N2CCN(c3cccc(C)c3C)CC2)c2ccccc12,-1%[7.34 µM],?,33,-12%[7.34 µM],.,.
CC(C)=CCCC(C)=CCN1C(=O)[C@@]2(CC(C)=CC[C@@H](C)O2)c2c(Br)cccc21,.,.,.,.,.,0%[14.2 µM]
Cc1cc(C)cc(-c2nnc(SCC(=O)N3CCN(C(=O)c4ccco4)CC3)o2)c1,8.9µM*,-23%,-10,?,?,5%
COc1ccc(-c2csc(NC(=O)CSCC(=O)Nc3cc(C)on3)n2)c(OC)c1,-12%,1%,-3,-27%,?,3%
CC[N+](C)(C)c1ccc(/C=C/c2ccncc2)cc1,140%,.,.,i,.,.
Cc1ccc2c(c1)S/C(=C/c1ccc[n+](CCO)c1)N2C,-18%,.,-95*,-15%,1.6µM*,?
CCN1CCN(c2ncnc3ccc(Br)cc23)CC1,0%,-2%,-67*,-8%,-9%,-21%
Cc1cc(NC(=O)COCc2cc(-c3ccc(F)cc3)on2)ccc1Br,-11%,9%[46.1 µM],3,-7%,.,.
COc1cccc(C(=O)OCC(=O)N2CCc3ccccc32)c1OC,i,26%,-98*,-5%,?,?
CC(=O)c1ccc2noc(-c3cccc(F)c3)c2c1,i,-20%,?,-15%,2.2µM*,-30%
O=C(NC(=S)NNC(=O)c1ccccc1O)c1ccccc1,?,-13%[46.1 µM],119,-16%,-21%,-13%[46.1 µM]
Cc1ccc(S(=O)(=O)Nc2ccc3c(c2)CC(=O)N([C@H](C)CO)C[C@@H](C)[C@H](CN(C)S(=O)(=O)c2ccccc2)O3)cc1,i,.,38,1%,8%,.
CC(C)(C)c1ccc(C(=O)Nc2nc3nc(-c4ccccc4)cc(=O)n3[nH]2)cc1,-7%[7.34 µM],-2%[46.1 µM],18,-2%[7.34 µM],.,7%[46.1 µM]
C[C@H](CO)NC(=O)[C@H](C)[C@H]1C[C@]1(C)[C@H](NC(=O)OCc1ccccc1)c1ccccc1,i,?,4,-3%,-11%,-13%
CC1(C)CCC(c2ccc(Cl)cc2)=C(CN2CCN(c3ccc(C(=O)NS(=O)(=O)c4ccc(N[C@H](CCN5CCOCC5)CSc5ccccc5)c(S(=O)(=O)C(F)(F)F)c4)cc3)CC2)C1,?,.,.,10µM*,.,.
COc1cccc(/C=C2\SC(=S)N(CCCC(=O)N3CCCCC3CCO)C2=O)c1 (stereo not drawn),.,.,-110*,.,?,.
Cc1ccccc1C(=O)Nc1cccc(C(=O)OCc2cc(=O)n3c4c(sc3n2)CCCC4)c1,i,?,-19,-14%,.,.
O=C(NC1CCCCC1)c1ccc2c(c1)N(Cc1ccc(Cl)cc1)C(=O)c1ccccc1S2(=O)=O,-18%,7%[46.1 µM],9,-19%,.,?
CCCCNC(=O)C1CCCN(S(=O)(=O)CCC)C1 (stereo not drawn),-5%,?,48,-5%,.,.
O=C(CCN1C(=O)/C(=C\c2ccccc2F)SC1=S)N1CCOCC1,?,.,2,13µM*,.,.
SMILES,Vaccinia mCherry,Lassa entry inh,HCMV antiviral,Vaccinia Venus,HCV inhibitor,Marburg entry inh
O=C(Nc1ccc2snnc2c1)Nc1cccc2ccccc12,?,?,-88*,?,10µM*,?
COc1ccc(CNC(=O)c2nc(S(=O)(=O)Cc3ccccc3)ncc2Cl)cc1,-12%[7.34 µM],?,-95*,-10%[7.34 µM],?,-7%[46.1 µM]
CCc1cccc(CC)c1N(COC)C(=O)Cn1cnc2ccccc21,-9%,-11%[46.1 µM],?,-6%,22%,?
NC(=O)NC(=O)COC(=O)c1ccc2noc(-c3ccccc3)c2c1,i,-2%[46.1 µM],55,-4%,-11%,-8%[46.1 µM]
CC(=O)N1CCCc2cc(S(=O)(=O)N3CCCC(C(=O)NCc4ccccc4)C3)ccc21 (stereo not drawn),-26%,?,0,-23%,-14%,.
CCOc1ccc(NC(=O)c2nc(S(=O)(=O)Cc3ccccc3)ncc2Cl)cc1,-25%,.,.,-25%,.,.
Cc1ccc2[nH]c(=O)c3cc(C(=O)N4CCN(c5ccccc5)CC4)sc3c2c1,12%,-26%[46.1 µM],18,0%,.,?
Cc1cc(Sc2nc(NC(C)C)nc(NC(C)C)n2)nc(Cl)n1,7.9µM*,-3%,-15,?,14%,3%[46.1 µM]
CC(C)C[C@H]1CN([C@@H](Cc2ccccc2)CN2CCC[C@H]2CN2C(=O)C(=O)NC[C@@H]2Cc2ccc(O)cc2)C(=O)C(=O)N1CC1CCCCCC1,6%,.,-87*,-4%,.,.
CCOC(=O)c1cnc(SCc2nc(N)nc(Nc3ccccc3OC)n2)nc1N,.,.,56,.,.,2%
CCOP(=O)(OCC)c1cccc(OP(=O)(c2cccc([N+](=O)[O-])c2)c2cccc([N+](=O)[O-])c2)c1,i[7.34 µM],-12%,64,-3%[7.34 µM],18%,1%[46.1 µM]
COc1ccc2c(c1)OC[C@H]1[C@H]2N2C(=O)CN(Cc3ccc(Cl)cc3)C(=O)[C@@]2(C)[C@H]1c1ccccc1,?,.,4,-26%,11µM*,.
CCCCCCNC(=O)O[C@H]1Cn2c(=O)n(CCCCCC)c(=O)n2[C@@H]2CN(S(=O)(=O)c3ccc(C)cc3)C[C@]12O,?,.,-103*,16µM*,.,.
CC(=O)Nc1ccc(C(=O)Nc2ccc3c(c2)N(C2CCCC2)C(=O)c2ccccc2S3)cc1,-19%,6.3µM*,-83*,-13%,.,.
COC(=O)/C=C1/OC(c2ccccc2)=CC1=O,.,.,.,.,.,8%
COc1ccc(OC)c(-c2csc(NC(=O)CSCc3c(C)noc3C)n2)c1,i,?,-39,-12%,11µM*,?
Cc1ccc(-n2nc3c(=O)n(CCCC(=O)NCc4cccc(Cl)c4)nc(C)c3c2C)cc1,.,.,28,.,22µM*,.
Cc1nn(CCC(=O)NCCc2ccccc2Cl)c(=O)c2nn(-c3ccccc3)c(C)c12,.,.,-62*,.,-30%,.
Cc1ccc(-n2c(SCC(=O)Nc3c(C)cccc3C)nc(O)c(C)c2=O)cc1,-7%,?,32,-6%,.,1%[46.1 µM]
COc1ccc(NC(=S)N(CCN2CCOCC2)Cc2ccccc2F)cc1,-13%,?,-9,-5%,14%,?
CCCCS(=O)(=O)c1oc(-c2cccs2)nc1S(=O)(=O)c1ccc(F)cc1,-15%[7.34 µM],?,-98*,-11%[7.34 µM],.,?
CCS(=O)(=O)c1ncc(N(Cc2ccco2)Cc2ccccc2F)c(C(=O)Nc2cccc(Cl)c2)n1,-17%,?,-29,-10%,.,-11%[46.1 µM]
